# Assay results from the supplement of paper PMC4466140.
# Key:
# Assay in all cases: SPOT peptide array binding signal intensity (averaged, normalized) (arbitrary units (background-subtracted, floor 0; scale differs between SH3 domains)); higher = stronger binding of the SH3 domain to the peptide
# SpBzz1-D2 = biological target: SpBzz1-D2
# Procedure, shortened: (§1)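 GST-SH3 fusions from four yeast species, purified on glutathione Sepharose, were incubated at 10 μg/ml overnight at 4°C on membranes of synthetic 15-mer peptides in which cysteines were replaced with serines. Binding signal is the normalized, background-subtracted spot intensity averaged over replicates, in domain-specific arbitrary units.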
# SpCyk3 = biological target: SpCyk3
# Procedure, shortened: as §1
# SpHof1 = biological target: SpHof1
# Procedure, shortened: as §1
# SpHof1-2 = biological target: SpHof1-2
# Procedure, shortened: as §1
# SpHof1-3 = biological target: SpHof1-3
# Procedure, shortened: as §1
# SpHse1 = biological target: SpHse1
# Procedure, shortened: as §1
# SpLsb1 = biological target: SpLsb1
# Procedure, shortened: as §1
# SpLsb4 = biological target: SpLsb4
# Procedure, shortened: as §1
# SpMyo1 = biological target: SpMyo1
# Procedure, shortened: as §1
# SpNbp2 = biological target: SpNbp2
# Procedure, shortened: as §1
# SpPex13 = biological target: SpPex13
# Procedure, shortened: as §1
# SpRvs167 = biological target: SpRvs167
# Procedure, shortened: as §1
# SpSla1-D1-D2 = biological target: SpSla1-D1-D2
# Procedure, shortened: as §1
# SpSla1-D3 = biological target: SpSla1-D3
# Procedure, shortened: as §1
# AgAbp1 = biological target: AgAbp1
# Procedure, shortened: as §1
# AgBbc1 = biological target: AgBbc1
# Procedure, shortened: as §1
# AgBem1-D1 = biological target: AgBem1-D1
# Procedure, shortened: as §1
# AgBzz1-D1 = biological target: AgBzz1-D1
# Procedure, shortened: as §1
# AgBzz1-D2 = biological target: AgBzz1-D2
# Procedure, shortened: as §1
# AgCyk3 = biological target: AgCyk3
# Procedure, shortened: as §1
# AgFus1 = biological target: AgFus1
# Procedure, shortened: as §1
# AgHof1 = biological target: AgHof1
# Procedure, shortened: as §1
# AgHse1 = biological target: AgHse1
# Procedure, shortened: as §1
# AgLsb1 = biological target: AgLsb1
# Procedure, shortened: as §1
# AgLsb4 = biological target: AgLsb4
# Procedure, shortened: as §1
# AgMyo5 = biological target: AgMyo5
# Procedure, shortened: as §1
# AgNbp2 = biological target: AgNbp2
# Procedure, shortened: as §1
# AgRvs167 = biological target: AgRvs167
# Procedure, shortened: as §1
# AgSho1 = biological target: AgSho1
# Procedure, shortened: as §1
# AgSla1-D1-D2 = biological target: AgSla1-D1-D2
# Procedure, shortened: as §1
# AgSla1-D3 = biological target: AgSla1-D3
# Procedure, shortened: as §1
# CaAbp1-D1 = biological target: CaAbp1-D1
# Procedure, shortened: as §1
# CaAbp1-D2 = biological target: CaAbp1-D2
# Procedure, shortened: as §1
# CaBbc1 = biological target: CaBbc1
# Procedure, shortened: as §1
# CaBem1-D1 = biological target: CaBem1-D1
# Procedure, shortened: as §1
# CaBzz1-D1 = biological target: CaBzz1-D1
# Procedure, shortened: as §1
# CaBzz1-D2 = biological target: CaBzz1-D2
# Procedure, shortened: as §1
# CaCyk3 = biological target: CaCyk3
# Procedure, shortened: as §1
# CaFus1 = biological target: CaFus1
# Procedure, shortened: as §1
# CaHof1 = biological target: CaHof1
# Procedure, shortened: as §1
# CaHse1 = biological target: CaHse1
# Procedure, shortened: as §1
# CaLsb1 = biological target: CaLsb1
# Procedure, shortened: as §1
# CaLsb4 = biological target: CaLsb4
# Procedure, shortened: as §1
# CaMyo5 = biological target: CaMyo5
# Procedure, shortened: as §1
# CaNbp2 = biological target: CaNbp2
# Procedure, shortened: as §1
# CaRvs167 = biological target: CaRvs167
# Procedure, shortened: as §1
# CaRvs167-3 = biological target: CaRvs167-3
# Procedure, shortened: as §1
# CaSho1 = biological target: CaSho1
# Procedure, shortened: as §1
# CaSla1-D1-D2 = biological target: CaSla1-D1-D2
# Procedure, shortened: as §1
# CaSla1-D3 = biological target: CaSla1-D3
# Procedure, shortened: as §1
# ScAbp1 = biological target: ScAbp1
# Procedure, shortened: as §1
# ScBbc1 = biological target: ScBbc1
# Procedure, shortened: as §1
# ScBem1-D1 = biological target: ScBem1-D1
# Procedure, shortened: as §1
# ScBzz1-D1 = biological target: ScBzz1-D1
# Procedure, shortened: as §1
# ScBzz1-D2 = biological target: ScBzz1-D2
# Procedure, shortened: as §1
# ScCyk3 = biological target: ScCyk3
# Procedure, shortened: as §1
# ScFus1 = biological target: ScFus1
# Procedure, shortened: as §1
# ScHof1 = biological target: ScHof1
# Procedure, shortened: as §1
# ScHse1 = biological target: ScHse1
# Procedure, shortened: as §1
# ScLsb1 = biological target: ScLsb1
# Procedure, shortened: as §1
# ScLsb2 = biological target: ScLsb2
# Procedure, shortened: as §1
# ScLsb3 = biological target: ScLsb3
# Procedure, shortened: as §1
# ScLsb4 = biological target: ScLsb4
# Procedure, shortened: as §1
# ScMyo3 = biological target: ScMyo3
# Procedure, shortened: as §1
# ScMyo5 = biological target: ScMyo5
# Procedure, shortened: as §1
# ScNbp2 = biological target: ScNbp2
# Procedure, shortened: as §1
# ScPex13 = biological target: ScPex13
# Procedure, shortened: as §1
# ScRvs167 = biological target: ScRvs167
# Procedure, shortened: as §1
# ScSho1 = biological target: ScSho1
# Procedure, shortened: as §1
# ScSla1-D1-D2 = biological target: ScSla1-D1-D2
# Procedure, shortened: as §1
# ScSla1-D3 = biological target: ScSla1-D3
# Procedure, shortened: as §1
# SpAbp1-D1 = biological target: SpAbp1-D1
# Procedure, shortened: as §1
# SpBbc1 = biological target: SpBbc1
# Procedure, shortened: as §1
# SpBzz1-D1 = biological target: SpBzz1-D1
# Procedure, shortened: as §1
binder,measurement,setting,value
RSLRKRPTSPSISGS,SPOT peptide array binding signal intensity,SpBzz1-D2,0.75
same,SPOT peptide array binding signal intensity,SpCyk3,13.5
same,SPOT peptide array binding signal intensity,SpHof1,428
same,SPOT peptide array binding signal intensity,SpHof1-2,43.8
same,SPOT peptide array binding signal intensity,SpHof1-3,730
same,SPOT peptide array binding signal intensity,SpHse1,621
same,SPOT peptide array binding signal intensity,SpLsb1,17.8
same,SPOT peptide array binding signal intensity,SpLsb4,776
same,SPOT peptide array binding signal intensity,SpMyo1,9
same,SPOT peptide array binding signal intensity,SpNbp2,2180
same,SPOT peptide array binding signal intensity,SpPex13,7
same,SPOT peptide array binding signal intensity,SpRvs167,10.8
same,SPOT peptide array binding signal intensity,SpSla1-D1-D2,5
same,SPOT peptide array binding signal intensity,SpSla1-D3,8
IRMPSNPALPKKLLN,SPOT peptide array binding signal intensity,AgAbp1,194
same,SPOT peptide array binding signal intensity,AgBbc1,40
same,SPOT peptide array binding signal intensity,AgBem1-D1,431
same,SPOT peptide array binding signal intensity,AgBzz1-D1,10
same,SPOT peptide array binding signal intensity,AgBzz1-D2,10
same,SPOT peptide array binding signal intensity,AgCyk3,1
same,SPOT peptide array binding signal intensity,AgFus1,806
same,SPOT peptide array binding signal intensity,AgHof1,59.5
same,SPOT peptide array binding signal intensity,AgHse1,367
same,SPOT peptide array binding signal intensity,AgLsb1,2.5
same,SPOT peptide array binding signal intensity,AgLsb4,21.5
same,SPOT peptide array binding signal intensity,AgMyo5,1.75
same,SPOT peptide array binding signal intensity,AgNbp2,308
same,SPOT peptide array binding signal intensity,AgRvs167,2.33
same,SPOT peptide array binding signal intensity,AgSho1,852
same,SPOT peptide array binding signal intensity,AgSla1-D1-D2,16
same,SPOT peptide array binding signal intensity,AgSla1-D3,7.5
same,SPOT peptide array binding signal intensity,CaAbp1-D1,616
same,SPOT peptide array binding signal intensity,CaAbp1-D2,1080
same,SPOT peptide array binding signal intensity,CaBbc1,126
same,SPOT peptide array binding signal intensity,CaBem1-D1,444
same,SPOT peptide array binding signal intensity,CaBzz1-D1,314
same,SPOT peptide array binding signal intensity,CaBzz1-D2,247
same,SPOT peptide array binding signal intensity,CaCyk3,15
same,SPOT peptide array binding signal intensity,CaFus1,1400
same,SPOT peptide array binding signal intensity,CaHof1,≤ 0
same,SPOT peptide array binding signal intensity,CaHse1,504
same,SPOT peptide array binding signal intensity,CaLsb1,15.5
same,SPOT peptide array binding signal intensity,CaLsb4,692
same,SPOT peptide array binding signal intensity,CaMyo5,97.5
same,SPOT peptide array binding signal intensity,CaNbp2,1060
same,SPOT peptide array binding signal intensity,CaRvs167,65.7
same,SPOT peptide array binding signal intensity,CaRvs167-3,3.5
same,SPOT peptide array binding signal intensity,CaSho1,2070
same,SPOT peptide array binding signal intensity,CaSla1-D1-D2,476
same,SPOT peptide array binding signal intensity,CaSla1-D3,424
same,SPOT peptide array binding signal intensity,ScAbp1,104
same,SPOT peptide array binding signal intensity,ScBbc1,9.5
same,SPOT peptide array binding signal intensity,ScBem1-D1,2
same,SPOT peptide array binding signal intensity,ScBzz1-D1,17
same,SPOT peptide array binding signal intensity,ScBzz1-D2,29
same,SPOT peptide array binding signal intensity,ScCyk3,6
same,SPOT peptide array binding signal intensity,ScFus1,805
same,SPOT peptide array binding signal intensity,ScHof1,5.5
same,SPOT peptide array binding signal intensity,ScHse1,89.5
same,SPOT peptide array binding signal intensity,ScLsb1,102
same,SPOT peptide array binding signal intensity,ScLsb2,≤ 0
same,SPOT peptide array binding signal intensity,ScLsb3,769
same,SPOT peptide array binding signal intensity,ScLsb4,296
same,SPOT peptide array binding signal intensity,ScMyo3,35.2
same,SPOT peptide array binding signal intensity,ScMyo5,2
same,SPOT peptide array binding signal intensity,ScNbp2,509
same,SPOT peptide array binding signal intensity,ScPex13,195
same,SPOT peptide array binding signal intensity,ScRvs167,32.5
same,SPOT peptide array binding signal intensity,ScSho1,1060
same,SPOT peptide array binding signal intensity,ScSla1-D1-D2,544
same,SPOT peptide array binding signal intensity,ScSla1-D3,277
same,SPOT peptide array binding signal intensity,SpAbp1-D1,268
same,SPOT peptide array binding signal intensity,SpBbc1,5
same,SPOT peptide array binding signal intensity,SpBzz1-D1,700
same,SPOT peptide array binding signal intensity,SpBzz1-D2,41
same,SPOT peptide array binding signal intensity,SpCyk3,4
same,SPOT peptide array binding signal intensity,SpHof1,53.2
same,SPOT peptide array binding signal intensity,SpHof1-2,30
same,SPOT peptide array binding signal intensity,SpHof1-3,22.8
same,SPOT peptide array binding signal intensity,SpHse1,294
same,SPOT peptide array binding signal intensity,SpLsb1,16.8
same,SPOT peptide array binding signal intensity,SpLsb4,1170
same,SPOT peptide array binding signal intensity,SpMyo1,67.5
same,SPOT peptide array binding signal intensity,SpNbp2,241
same,SPOT peptide array binding signal intensity,SpPex13,136
same,SPOT peptide array binding signal intensity,SpRvs167,107
same,SPOT peptide array binding signal intensity,SpSla1-D1-D2,17.5
same,SPOT peptide array binding signal intensity,SpSla1-D3,477
